CHX counter: affects cycloheximide protein synthesis inhibition readout, counter-screen | cell reporter, cycloheximide protein synthesis inhibition counterscreen | max response, % | hit rate 12% among 300,000 | AID 2314; in the data active = max response mostly above about 13%, no sharp cut-off; inactive = mostly below about 14%; also: read at 38.3 µM for the half of the compounds with a filed dose; 0% is about no effect
FBPA Giardia inh: Giardia lamblia aldolase inhibition. AID 2451. Potency, µM (highest dose often 59.6 µM), for the others: top-dose activity, negative = inhibition, most hits filed as inhibitors. purified Giardia FBPA. A8B2U2. hit rate 0.71% among 290,000; also: potency is read from the fitted curve at half-maximal effect; % is scaled to controls: 0 for no effect and ±100 for the full control effect; nearly all actives have a fitted effect of over 55% in size
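Giardia FBPA (40 nM reagent) was preincubated 10 min at RT with compound (up to 57.5 uM final), then substrate plus GAPDH/TPI/NAD/arsenate coupling system with diaphorase/resazurin was added; resorufin fluorescence (525/598 nm) was read after 20 min.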
LmPK inhibitor: inhibitors of Leishmania mexicana pyruvate kinase; Q27686; purified LmPK, Kinase-Glo ATP luminescence, 1 h; Potency, µM (series often up to 57.5 µM), without a hit: top-dose activity change, negative = inhibition, usual class: inhibitors; hit rate 0.37% among 290,000; also: potency is read from the fitted curve at half-maximal effect; % is scaled to controls: 0 for no effect and ±100 for the full control effect
Target sequence (Q27686 whole entry, looked up): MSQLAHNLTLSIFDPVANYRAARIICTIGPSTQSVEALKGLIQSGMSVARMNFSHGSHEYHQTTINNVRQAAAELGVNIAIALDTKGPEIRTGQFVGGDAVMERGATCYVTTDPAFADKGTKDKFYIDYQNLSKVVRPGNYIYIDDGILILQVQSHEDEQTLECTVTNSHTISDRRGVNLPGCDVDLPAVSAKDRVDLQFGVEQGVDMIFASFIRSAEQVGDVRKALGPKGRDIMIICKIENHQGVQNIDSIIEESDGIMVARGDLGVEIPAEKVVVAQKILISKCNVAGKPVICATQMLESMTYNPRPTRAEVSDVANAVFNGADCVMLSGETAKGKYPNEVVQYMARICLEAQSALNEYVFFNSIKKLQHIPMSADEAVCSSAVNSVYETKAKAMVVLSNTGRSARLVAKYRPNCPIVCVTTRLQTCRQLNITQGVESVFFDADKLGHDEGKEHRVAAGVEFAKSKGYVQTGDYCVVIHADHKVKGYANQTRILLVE
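0.1 nM LmPK, 0.5 mM PEP, 0.1 mM ADP; 50 mM imidazole pH 7.2, 7 mM MgCl2, 50 mM KCl; 1 h RT. Kinase-Glo luminescence readout, normalized to no-enzyme (full inhibition) and uninhibited wells.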
NS1 inh: influenza NS1 inhibition. Potency, µM (top dose mostly 46.1 µM), without a hit: top-dose activity, positive = more growth. hit rate 0.4% among 270,000. AID 2326; calls by dose curve; also: potency is read from the fitted curve at half-maximal effect; actives are rising curves; nearly all actives have a fitted effect of over 50% in size
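Growth recovery, yeast-based: influenza A NS1 expressed in S. cerevisiae causes slow growth, and suppressors are detected by OD600. The parent strain without NS1 is used as positive control.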
Shiga inhibitor: blocks Shiga toxin action in Vero cells. hit rate 9.2% among 290,000. inhibition, % at 38.7 µM. AID 2315. Vero cells, Shiga toxin protein synthesis inhibition reporter; in the data active = inhibition mostly above about 28%, no sharp cut-off; inactive = mostly below about 43%; also: 0% is about no effect
Starred values were filed as active, the others as inactive; [ ] = dose if it differs, or a comment. Most compounds without a hit are left out; they make up all but 14% or so of the library. Unless noted, calls follow the shape of the dose curve; as a rule, active = well fitted curve in the direction sought with a large enough effect; inconclusive = small, poorly fitted or top-dose-only effect, or another doubt; inactive = no such curve, though single readings can be large; an effect the other way counts as inactive or inconclusive.

What do the screens show for `CCOC(=O)Nc1nnc(-c2ccccc2OC)s1`?
CHX counter: 21.4*; FBPA Giardia inh: -1.0%; LmPK inhibitor: -2.5%; NS1 inh: -14.0%; Shiga inhibitor: 32.8*

What do the screens show for `COc1ccc(Cl)cc1NC(=O)C[n+]1cccc(C)c1`?
CHX counter: -3.1; FBPA Giardia inh: -0.4%; LmPK inhibitor: 15.4%; NS1 inh: inconclusive; Shiga inhibitor: -0.9

Results for Cc1ccc(S(=O)(=O)c2nc(S(C)(=O)=O)sc2N2CCC3(CC2)OCCO3)cc1 ?
CHX counter: -2.1; FBPA Giardia inh: 4.5%; LmPK inhibitor: 2.0%; NS1 inh: -2.7%; Shiga inhibitor: -7.5

Results for Cc1ccccc1C(=O)Nc1nnc(S(=O)(=O)N2CCCCC2)s1 ?
CHX counter: -2.8; FBPA Giardia inh: -19.3%; LmPK inhibitor: 5.3%; NS1 inh: 9.4%; Shiga inhibitor: -4.3

What do the screens show for `O=C1c2nc3cc(-c4ccco4)[nH]n3c(=O)c2CN1Cc1ccccc1`?
CHX counter: -0.8; FBPA Giardia inh: 1.7%; LmPK inhibitor: 5.0%; NS1 inh: 14.7%; Shiga inhibitor: -8.7

How did CC1(C)Cc2c(cnn2-c2ccc(F)cc2)C(NC(=O)CN2CCCCC2=O)C1 (configuration not stated) do in these assays?
CHX counter: -8.4; LmPK inhibitor: -7.2%; NS1 inh: 10.3%; Shiga inhibitor: -18.7

How did CC1CCCN(C(=O)COC(=O)Cc2c(F)cccc2Cl)C1 (configuration not stated) do in these assays?
CHX counter: 43.9*; FBPA Giardia inh: 5.8%; LmPK inhibitor: 0.4%; NS1 inh: 9.1%; Shiga inhibitor: 67.2*

Results for CC(C)C[C@H](NC(=O)N1CCn2c1nc1ccccc12)C(=O)NC1CCCCC1 ?
CHX counter: -1.0; FBPA Giardia inh: -5.8%; LmPK inhibitor: 6.5%; NS1 inh: -4.0%; Shiga inhibitor: 3.3

Results for O=C(OCc1nc2ccccc2[nH]1)C12CC3CC(CC(C3)C1)C2 ?
CHX counter: -2.5; FBPA Giardia inh: 4.5%; LmPK inhibitor: 0.2%; NS1 inh: -82.5%; Shiga inhibitor: -6.7

Results for S=C(Nc1ccccc1Cl)NC1CCCCCC1 ?
CHX counter: 18.0*; FBPA Giardia inh: -0.7%; LmPK inhibitor: 1.2%; NS1 inh: -52.9%; Shiga inhibitor: 63.2*

What do the screens show for `O=C(O)CCn1c(CO)nc2ccccc21`?
CHX counter: -3.6; FBPA Giardia inh: -8.3%; LmPK inhibitor: 4.3%; NS1 inh: -3.1%; Shiga inhibitor: 1.7

What do the screens show for `CCOc1ccc(NC(=O)NCCCCc2ccccc2)cc1`?
CHX counter: -0.3; FBPA Giardia inh: -4.2%; LmPK inhibitor: -19.6%; NS1 inh: 4.5%; Shiga inhibitor: 13.2

What do the screens show for `COc1ccc2oc(=O)c(-c3nnc(N)s3)cc2c1`?
CHX counter: 18.1*; FBPA Giardia inh: 0.3%; LmPK inhibitor: -0.2%; Shiga inhibitor: 44.8*

How did O=C(CSc1nc2ccccc2c(=O)n1-c1ccc(F)cc1)Nc1ccc2c(c1)CCC2 do in these assays?
CHX counter: 11.3; FBPA Giardia inh: 0.5%; LmPK inhibitor: 2.2%; NS1 inh: inconclusive; Shiga inhibitor: 16.4

Results for CC(C)(C)c1csc(N/N=C/c2ccc(O)cc2)n1 ?
CHX counter: 46.8*; FBPA Giardia inh: -21.9%; LmPK inhibitor: -8.8%; NS1 inh: 16.1%; Shiga inhibitor: 91.1*

What do the screens show for `COc1ccccc1-c1cc(N(C)Cc2ccco2)ncn1`?
FBPA Giardia inh: -4.4%

How did COc1cc(Cl)ccc1OCc1cc(C(=O)N2CCC(N(C)C)C2)no1 (configuration not stated) do in these assays?
CHX counter: 11.0; FBPA Giardia inh: 5.1%; LmPK inhibitor: 7.5%; NS1 inh: -1.5%; Shiga inhibitor: 1.7

Results for CC1CCCN(C(=O)c2sc3cc([N+](=O)[O-])ccc3c2Cl)C1 (configuration not stated) ?
CHX counter: 32.1*; FBPA Giardia inh: 2.2%; LmPK inhibitor: 0.7%; NS1 inh: -10.0%; Shiga inhibitor: 84.8*

How did COc1cccc(-c2nc(C=O)cs2)c1 do in these assays?
CHX counter: 12.9; FBPA Giardia inh: -6.7%; LmPK inhibitor: -18.2%; Shiga inhibitor: 30.7*

What do the screens show for `Cc1ccc(Cl)c2c(N=Nc3ccccc3)c(O)[nH]c12`?
CHX counter: 17.6*; FBPA Giardia inh: 10.8%; LmPK inhibitor: -6.1%; NS1 inh: 4.5%; Shiga inhibitor: 65.9*
